Only some compounds are listed: those with a hit (about 3% of all), similar ones and a draw of the others.
HEK293 viab – reduces viability of HEK-293 SNCA reporter cells. HEK-293-SNCA-luc viability, GF-AFC fluorescence, 24 h. Potency, µM (top dose mostly 57.1 µM), without a hit: at the highest dose activity change, negative = cytotoxicity, usual class: cytotoxic. 150,000 tested, 0.12% active. AID 1671193;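 note: potency is the fitted concentration of half-maximal effect; 0% = DMSO-treated cells and -100% = medium-only wells without cells; nearly all actives have a fitted effect of over 30% in size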
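HEK-293-SNCA-luc cells (1500/well) plated 24 h, then exposed 24 h to a dilution series; GF-AFC added 30 min at 37C, fluorescence 405/540 nm; normalised to medium-only and DMSO wells, Hill fit.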
SNCA expr inh – SNCA gene expression inhibition. HEK-293 SNCA-luciferase knock-in, luminescence, 24 h. Potency, µM (top dose mostly 57.2 µM), without a hit: at the top dose activity change, negative = inhibition, actives largely listed as inhibitors. 140,000 tested, 0.17% active;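 note: potency is the fitted concentration of half-maximal effect; plate controls were DMSO cells for no effect and cell-free wells for full effect; nearly all actives have a fitted effect of over 45% in size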
KDM5B inh – inhibitors of human KDM5B histone demethylase | Q9UGL1 | KDM5B demethylase, FDH-coupled NADH fluorescence (FDH is formaldehyde dehydrogenase) | Potency, µM (series often up to 57.7 µM), actives largely listed as inhibitors | 220,000 tested, 2.6% active | AID 1347165; note: potency is the fitted concentration of half-maximal effect; 0% is about no effect; nearly all actives have a fitted effect of over 70% in size
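Compound dilutions met 200 nM (final) KDM5BΔAP for 10 min at room temperature before substrate addition. The substrate mix held 12.5 µM H3K4me3 with cofactors 25 µM α-ketoglutarate and 50 µM Fe²⁺. NADH signal gain over 30 min defined activity.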
IP6K1 inh – inhibitors of human IP6K1; 140,000 tested, 0.81% active; IP6K1 kinase, ADP-Glo luminescence, 2 h; hits give low values; activity change, % (series mostly up to about 58 µM); in the data active = activity change below about -25%; note: % is set by controls: 0 for no effect and ±100 for the full control effect
Target sequence (Q92551 whole entry, looked up): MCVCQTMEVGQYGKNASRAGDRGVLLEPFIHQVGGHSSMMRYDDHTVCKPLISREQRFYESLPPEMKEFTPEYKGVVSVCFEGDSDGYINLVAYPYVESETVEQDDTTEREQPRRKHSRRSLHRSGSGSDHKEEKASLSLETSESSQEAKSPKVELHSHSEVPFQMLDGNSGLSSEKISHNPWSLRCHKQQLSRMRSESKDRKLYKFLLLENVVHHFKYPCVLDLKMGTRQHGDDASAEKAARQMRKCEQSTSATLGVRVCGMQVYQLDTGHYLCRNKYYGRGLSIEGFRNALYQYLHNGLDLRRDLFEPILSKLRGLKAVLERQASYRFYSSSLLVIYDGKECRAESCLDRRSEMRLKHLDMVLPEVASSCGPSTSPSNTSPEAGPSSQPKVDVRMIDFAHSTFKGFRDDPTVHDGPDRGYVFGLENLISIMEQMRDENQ
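ADP-Glo luminescence measures ADP made by human IP6K1 during a 2 h RT reaction with ATP/IP6 (mix at 1.3 mM/130 uM); top library doses 57.5 and 19.1 uM final.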
IP6K1 inh cnf – confirmation of human IP6K1 inhibitors. shares compounds with IP6K1 inh. recombinant IP6K1 kinase, ADP-Glo luminescence, 2 h. Potency, µM (titrated, usually from 49 µM), inactives show at the top dose activity change, negative = inhibition, hits mostly inhibitors. 1,200 tested, 13% active; note: potency is the fitted concentration of half-maximal effect; % is set by controls: 0 for no effect and ±100 for the full control effect; nearly all actives have a fitted effect of over 65% in size
* hit, by the source's call; i = inactive; ? = inconclusive; · = no result given; ! = not confirmed by another sample; [ ] = remark or other dose. Unless noted, calls come from the whole dose curve; as a rule, active = well fitted curve in the direction sought with a large enough effect; inconclusive = small, poorly fitted or top-dose-only effect, or another doubt; inactive = no such curve, though single readings can be large; an effect the other way counts as inactive or inconclusive.

SMILES | HEK293 viab | SNCA expr inh | KDM5B inh | IP6K1 inh | IP6K1 inh cnf
Cc1cn2nc(C(=O)NCc3ccccn3)cc2c(=O)[nH]1 | 3% | 26% | ? | -11 | ·
O=C(/C=C/c1ccc(Br)cc1)N(C1CCCCC1)C1CCCCC1 | · | · | i | · | ·
Cc1cc2cc(C(=O)N(C)Cc3ccc4nsnc4c3)ccc2o1 | -14% | 15% | i | -32* | ?
OC1CCN(c2ccnc(N3CC[C@@H](c4ccc5c(c4)OCO5)[C@H](O)C3)n2)CC1 | 1% | 2% | i | -4 | ·
Cc1cccc(CN2CCc3nc(N4CCN(c5ccccn5)CC4)ncc3C2)c1 | 17% | -19% | ? | -27* | ?
O=C(C1CCCC1)N1CC2(CCN(CC3CCCCC3)C2)Cc2ccccc21 (stereo not drawn) | -16% | -13% | ? | -1 | ·
Cc1cccnc1CN(C)C(=O)c1ccc2nc(-c3ccccc3)cn2c1 | 1% | 1% | 28µM* | -14 | ·
COc1ccccc1N1CCN(S(=O)(=O)c2ccc(F)c(C(=O)Nc3ccc(C)c(F)c3)c2)CC1 | 0% | -14% | ? | -28* | 3%
COc1cccc(CN(Cc2ccco2)c2cnc(S(C)(=O)=O)nc2C(=O)Nc2cccc(Cl)c2C)c1 | 0% | 0% | i | -28* | 1%
COc1ccc(CN[C@H]2C[C@@H](Cc3cc(CN(C)c4ccccc4)on3)C2(C)C)cc1 | -23%[87.6 µM] | ? | i | -5 | ·
FC(F)(F)c1ccccc1-c1nc(NCc2ccc(-c3ccc(Cl)c(Cl)c3)cc2)c2ccccc2n1 | · | · | · | · | -4%
CCC(=O)N1CCc2cc(Br)cc(S(=O)(=O)N(CC)Cc3ccccc3)c21 | 1% | -5% | i | -27* | 38%
COc1cccc(Cl)c1-c1nccc2c(=O)cc(N(C)C)oc12 | 7%[87.6 µM] | ? | i | -18 | ·
COc1cccc(NC(=O)c2ccc3c(c2)NC(C)(CCCCN2CCOCC2)CO3)c1 (stereo not drawn) | 10%[87.6 µM] | 26%[87.6 µM] | ? | -11 | ·
COCCNC(=O)c1ccc(-c2ccc(N3CCCCCC3)nc2)cc1 | -10% | 183% | ? | -13 | ·
Fc1ccccc1-c1noc(N2CCOCC2)n1 | -5% | 29% | i | -1 | ·
O=C(O)CC1(O)C(=O)Nc2ccccc21 (stereo not drawn) | 4%[87.6 µM] | · | · | -31* | ?
CC(C)Cn1c(-c2cccc(Br)c2)nc2ccccc21 | -11% | -20% | ? | -33* | -23%
OC[C@H]1C[C@@H](NCc2cccc3c2OCO3)[C@H](O)[C@@H]1O | 1%[87.6 µM] | 2%[87.6 µM] | i | -26* | ?
CCOC(=O)C1CCCN(C(=O)c2ccc3c(c2)sc2nc(-c4cccc(OC)c4)cn23)C1 (stereo not drawn) | 1% | 42% | ? | -31* | 3%
NC(=O)c1ccc(COC(=O)c2ccc(Cl)cc2)cc1 | · | · | i | · | ·
O=C(Cc1c[nH]c2ncc(-c3ccccc3)cc12)NCc1ccncc1 | 2%[87.6 µM] | 7%[87.6 µM] | 28µM* | -15 | ·
COc1cc(C(=O)OCC(=O)NC2CCC(C)CC2)cc(Cl)c1OC (stereo not drawn) | · | · | i | · | ·
Cc1nc2ccc(C(=O)NCCCN3CCCCC3)cc2nc1C | · | · | i | · | ·
Fc1ccc(C2Cn3nnc(-c4nc(-c5ccc6c(c5)OCO6)no4)c3CO2)cc1 (stereo not drawn) | 8% | 1% | i | -28* | -16%
SMILES | HEK293 viab | SNCA expr inh | KDM5B inh | IP6K1 inh | IP6K1 inh cnf
Cn1nccc1Nc1nccc(-c2ccn([C@H](CO)c3ccc(Cl)c(F)c3)c(=O)c2)n1 | 1% | · | · | -36* | 8.2µM*
Cc1ccc(NC(=O)c2oc3c(c2C)-c2[nH]ncc2CC3)c(Cl)c1 | 14% | 136% | ? | -45* | -18%
Cc1cccc(Cc2c(C)nc3c(-c4ccccc4)c(C)[nH]n3c2=O)c1 | -9% | -13% | ? | -34* | ?
OCc1c[nH]c2ccccc12 | -13% | -30% | · | -28* | -13%[92.2 µM]
Cc1ccc2c(CC(=O)N(Cc3ccc(F)cc3)C3CC3)coc2c1 | · | · | i | · | ·
COc1ccc(-c2cccc(C(=O)N3CCN([S+](=O)([O-])c4ccc(C)cc4)CC3)c2)nn1 | · | · | · | -4 | ·
O=C(Cc1ccccc1F)N1CC(Oc2ccc(-c3noc(-c4cccnc4)n3)cc2)C1 | ? | ? | ? | 4 | ·
CC1(NC(=O)Cc2ccc3ccccc3c2)CCCC1 | · | · | i | · | ·
CCOc1ccc(-c2cnc(NCc3ccc(OC)cc3OC)n2C)cc1 | -6% | -5% | ? | -25* | -12%
CCOc1cc(/C=C2\C(=O)Nc3ccccc32)ccc1OC(F)F | · | · | i | · | ·
Cn1sc(=O)n(Cc2ccccc2)c1=O | ? | · | · | -83* | 18µM*
Cc1oc2c(c(C)cc3oc(=O)c(CC(=O)NCCc4ccccc4F)c(C)c32)c1C | -1% | 17% | i | -27* | -12%
O=C(CCn1cncn1)N1CCC(c2nccn2Cc2cccnc2)CC1 | 14% | 28% | i | -38* | -16%
Cc1[nH]c2ccccc2c1C(=O)C(=O)NCCCC(N)=O | · | · | i | · | ·
COc1ccc(Cl)cc1NC(=O)c1cccc(-c2ccc(S(=O)(=O)N3CCCC3)cc2)c1 | · | · | i | · | ·
O=C(Nc1ncc(Cc2cccc(Cl)c2)s1)C1CCCCC1 | · | · | i | · | ·
COc1ccc(NC(=O)[C@H]2C[C@@H]3CCCN3[C@]23C(=O)Nc2c(C)cc(Cl)cc23)cc1 | · | · | i | · | ·
CCCCCNC(=O)c1ccc2c(c1)ncn2-c1cccc(C)c1 | -21% | 1% | ? | -31* | ?
COc1cccc(C(=O)N2CC(Oc3cccc(-c4nc(-c5ccccc5)no4)c3)C2)c1 | -1% | 19% | i | -3 | ·
CCOc1ccc(NC(=O)CN(c2ccc(Cl)cc2C)S(=O)(=O)c2ccccc2)cc1 | -8% | ? | i | -25* | -10%
NC(=O)Cc1c[nH]c2ncc(-c3cccc(O)c3)cc12 | -4%[87.6 µM] | -23%[87.6 µM] | ? | -38* | ?
Cc1cc(-c2cnc3[nH]cc(CC(N)=O)c3c2)ccn1 | 12%[87.6 µM] | 12%[87.6 µM] | i | -7 | ·
CCOc1ccccc1N1CC(c2nc3ccccc3n2CCCOc2ccc(OC)cc2)CC1=O (stereo not drawn) | 3% | 0% | i | -27* | 6%
CN1CCN(c2cc(=O)c3ccnc(-c4ccc(Cl)cc4)c3o2)CC1 | -5%[87.6 µM] | 6%[87.6 µM] | 35µM* | -32* | ?
Cc1ccccc1-c1nc(NCc2cccs2)c2ccccc2n1 | -27% | -19% | · | · | -2%
COc1ccc2[nH]c(=O)c(CCC(=O)N3CCCC3)cc2c1 | -4% | 19% | ? | 34 | ·
COc1cccc2c1cc1c(=O)n(CC(=O)N3CCN(c4cc(Cl)ccc4C)CC3)nc(C)n12 | 3% | 19% | ? | -8 | ·
COc1cccc(NC(=O)CC2C(=O)OCCN2Cc2ccccc2)c1 (stereo not drawn) | 9% | 6% | i | -48* | -2%

Compound activity from PubChem BioAssay.
